The structures appear in SMILES notation. Results filed as inconclusive are left out. Where a call stands in place of a potency, no number is given. Calls of active or inactive are those of the source. Calls come from the whole dose curve; as a rule, active = well fitted cell-killing curve with a large enough effect in the repeat runs; inconclusive = weak or mixed curves, or effect the other way; inactive = flat fitted curve, though single readings scatter.

The nature of the test: qHTS RealTime-Glo MT Cell Viability Assay in HepG2 cells - 0 hour (AID 1224889). Note: nearly all actives have a fitted effect of over 50% in size. Particulars: RealTime-Glo luminescence; series mostly up to 76.8 µM. An excerpt:
U.S. Tox21 Program National Center for Advancing Translational Sciences [NCATS] NIH Chemical Genomics Center [NCGC] U.S. Environmental Protection Agency [EPA] National Institutes of Environmental Health Sciences [NIEHS] National Toxicology Program [NTP] U.S. Food and Drug Administration [FDA] Tox21 Assay Overview: Measure of cell viability is critical in the cell-base assay. Analysis of cell viability is necessary for the characterization of cell responses to cytotoxic drugs and environmental stress. A RealTime-Glo MT Cell Viability Assay to monitor cell viability in real time of continues cell culture during 40 hours of compound treatment was used to screen Tox21 10K library compounds in HepG2 cells. The RealTime-Glo MT Cell Viability Assay is a nonlytic, homogeneous, bioluminescent method to measure cell viability in real time using a simple, plate-based method. The assay involves adding NanoLuc luciferase and a cell-permeant prosubstrate to cells in culture. Viable cells reduce the proprietary prosubstrate to generate a substrate for NanoLuc luciferase. This substrate diffuses from cells into the surrounding culture medium, where it is rapidly used by the NanoLuc Enzyme to produce a luminescent signal. The signal correlates with the number of viable cells, making the assay well suited for cytotoxicity studies.
Tox21 Assay Protocol Summary: The mixture of HepG2 cell suspension and reagents were dispensed at 600cells/6 ul/well in 1536-well tissue culture treated black solid bottom plates using a Multidrop dispenser. After the assay plates were incubated at a 37 C/5% CO2 incubator for 5 hours, 23 nL of compounds dissolved in DMSO, positive and negative controls was transferred to the assay plate by a pintool work station. The plates were incubated at 37 C for 40 hours. The luminescence intensity were measured at 0h, 8h, 16h, 24h, 32h and 40h time points using ViewLux plate reader during compound treatment.
Turning to `CC(C)OC(=O)CCC(=O)OC(C)C`, the Potency entry is “inactive”.

As to `Cc1cc(-c2ccccc2)nnc1NCCN1CCOCC1`, the Potency entry is “inactive”.

On to `CN(C)CCCCl`, for which the Potency result is “inactive”.

Turning to `CCO[Si](CC)(OCC)OCC`, the Potency entry is “inactive”.

`CCCCCC/C=C/C(=O)OC`: the Potency entry is “inactive”.

With `CC(=O)O[Si](C)(OC(C)=O)OC(C)=O`, the Potency result was “inactive”.

In the case of `CC(C)OC(=O)OCOP(=O)(CO[C@H](C)Cn1cnc2c(N)ncnc21)OCOC(=O)OC(C)C`, the Potency result was “inactive”.

On to `CCCCCC(C)O` (stereo not given), for which the Potency entry was “inactive”.

With `CC(C)NCC(O)c1ccc2ccccc2c1` (stereo not given), the Potency entry was “inactive”.

Regarding `COC(C)(OC)OC`, the Potency entry is “inactive”.

In the case of `CC(C)CCOC(=O)c1ccccc1`, the Potency entry was “inactive”.

With `CCCc1ccc(O)cc1`, the Potency result was “inactive”.

For the molecule `Cc1ccc(C)c([N+](=O)[O-])c1`, the Potency result was “inactive”.

As to `COc1cc2c(cc1OC)CN(C(=O)[C@H](C)N[C@@H](CCc1ccccc1)C(=O)O)[C@H](C(=O)O)C2`, the Potency entry was “inactive”.

Turning to `Cn1nnc2c(C(N)=O)ncn2c1=O`, the Potency result is “inactive”.

As for `CCOc1ccccc1OCC1CNCCO1` (stereo not given), the Potency result was “inactive”.

In the case of `CN(C)C(C)(C)CO`, the Potency result was “inactive”.

In the case of `CC1=NN(c2ccc(S(=O)(=O)O)cc2)C(=O)C1`, the Potency entry was “inactive”.

Turning to `CCOc1cccc(N)c1`, the Potency result is “inactive”.

In the case of `C=CCCCCCCCCC(=O)OCCCC`, the Potency result was “inactive”.

Turning to `CC1=C(C(=O)O)N2C(=O)[C@@H](NC(=O)[C@H](N)c3ccccc3)[C@H]2SC1`, the Potency result is “inactive”.

`N[C@@H](Cc1ccc(O)cc1)C(=O)O`: the activity change, negative = cytotoxicity is -4.17% [at 6.97 µM] (inactive).

Turning to `CC1(C)Oc2ccc(C#N)cc2[C@@H](N2CCCC2=O)[C@@H]1O`, the Potency result was “inactive”.

`c1ccc(-c2nn[nH]n2)cc1`: the Potency entry is “inactive”.

Take `C=CC(=O)OCC1CCCO1` (stereo not given): the Potency result is “inactive”.

As to `[O-][n+]1cccc(/C(Cl)=N/OC[C@@H](O)CN2CCCCC2)c1`, the Potency entry is “inactive”.

For `CCOCCOCC`, the Potency entry is “inactive”.

On to `C/C(CC(C)C)=N\O`, for which the Potency entry is “inactive”.

With `CC(C)Nc1ccccc1`, the Potency entry is “inactive”.

`O=C1CCCCO1`: the Potency result was “inactive”.

As to `CCCCCCC1(C)CCC(=O)O1` (stereo not given), the Potency result is “inactive”.

Consider `COC(=O)/C=C\C(=O)O`, for which the Potency result is “inactive”.

Turning to `C=CCCCC`, the Potency result was “inactive”.

`C=CC/C=C/C`: the Potency entry is “inactive”.

In the case of `CCCSSCCC`, the Potency entry is “inactive”.

For `OC1(c2ccc(Cl)cc2)CCNCC1`, the Potency result was “inactive”.

In the case of `ONc1ccccc1`, the Potency entry was “inactive”.

Regarding `O/N=C/C=N/O`, the Potency entry is “inactive”.

For the molecule `CC(=O)O[C@H]1C[C@@H]2CC[C@@]1(C)C2(C)C`, the Potency entry is “inactive”.

As for `CCCCCCCCCCOC(C)=O`, the Potency entry was “inactive”.

The values are drawn from PubChem BioAssay (Tox21).
